Measured values as given in PubChem BioAssay (NCI).
Compounds without any hit were thinned out: in the full panel of roughly 83,000, 20% have a hit.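 How to read the values: 0–100, growth inhibition (40 = 60% inhibited); 0, no net growth; -100 to 0, cell death (-40 = 40% of starting cells died; -100 = all dead).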 Unmarked numbers belong to inactive results. The source made the active and inactive calls. Rule for the calls: active = growth percent below 10; inactive = the rest.

Legend:
Test in all cases: NCI-60 one-dose screen, 48 h (100 = growth as untreated, 0 = no growth, -100 = all killed)
Conditions in all cases: 10 µM unless noted
HT29 colon = test system: HT29 colon
SNB-75 CNS = test system: SNB-75 CNS
SNB-19 CNS = test system: SNB-19 CNS
PC-3 prostate = test system: PC-3 prostate
UACC-62 melanoma = test system: UACC-62 melanoma
LOX IMVI melanoma = test system: LOX IMVI melanoma
SK-MEL-28 melanoma = test system: SK-MEL-28 melanoma
SK-MEL-2 melanoma = test system: SK-MEL-2 melanoma
EKVX NSCLC = test system: EKVX NSCLC
SN12C renal = test system: SN12C renal
UO-31 renal = test system: UO-31 renal
TK-10 renal = test system: TK-10 renal
ACHN renal = test system: ACHN renal
A498 renal = test system: A498 renal
CCRF-CEM leukemia = test system: CCRF-CEM leukemia
MOLT-4 leukemia = test system: MOLT-4 leukemia
SR leukemia = test system: SR leukemia
SK-MEL-5 melanoma = test system: SK-MEL-5 melanoma
CAKI-1 renal = test system: CAKI-1 renal
U251 CNS = test system: U251 CNS

SMILES	growth (HT29 colon)	growth (SNB-75 CNS)	growth (SNB-19 CNS)	growth (PC-3 prostate)	growth (UACC-62 melanoma)	growth (LOX IMVI melanoma)	growth (SK-MEL-28 melanoma)	growth (SK-MEL-2 melanoma)	growth (EKVX NSCLC)	growth (SN12C renal)	growth (UO-31 renal)	growth (TK-10 renal)	growth (ACHN renal)	growth (A498 renal)	growth (CCRF-CEM leukemia)	growth (MOLT-4 leukemia)	growth (SR leukemia)	growth (SK-MEL-5 melanoma)	growth (CAKI-1 renal)	growth (U251 CNS)
CCCCC(C#N)C(N)=O (stereo not given)	101%	95.6%	107%	88.2%	102%	98.4%	107%	101%	132%	101%	87.8%	107%	110%	122%	95.8%	90.2%	93.8%			
COc1ccc(-c2csc(NC(=O)c3cc(OC)c(OC)c(OC)c3)n2)cc1	110%	102%	94%	90.9%	89%		101%			98.7%	89.3%	117%	107%	92.2%	105%	103%	95.8%	98.5%	94.1%	
COc1ccc2c3c(c(OCCCN(C)C)nc2c1)-c1ccc(Cl)cc1C3=O	-80.8% (active)	53%		-19.5% (active)	-49% (active)	-93.3% (active)	-74.2% (active)	72.5%	21.3%	32.6%	-72.3% (active)	11.2%	-75.5% (active)	60.9%	-39.7% (active)	-17.2% (active)	-32.7% (active)	39.2%	29.5%	-84.9% (active)
C[C@]12CC[C@@H]3c4ccc(O)c([N+](=O)[O-])c4CC[C@H]3[C@@H]1CC[C@@H]2NS(=O)(=O)c1cccc(Br)c1	68.1%	47.2%	50.6%	15.9%	35.4%		49.6%			21.4%	3.61% (active)	42.8%	24.4%	54.2%		18.2%	-12.1% (active)	25.6%	17.8%	
COc1ccc(CCN2CCCN3C2=Nc2ccccc2S3(=O)=O)cc1	13.7%	16.2%		38.5%	23.5%	27.7%	62.5%	51.9%	45%	53.7%	53.4%	61.1%	51%	0.819% (active)	19.4%	24.7%	24.5%	35.9%	46.5%	30%
c1ccc(-c2nnc(Nc3nnc(-c4ccccc4)s3)s2)cc1	106%	93.4%	111%	97.7%	103%		112%			102%	82.5%	142%	96%	92.1%	95.5%	102%	97.4%	100%	87.9%	
O=C(Cc1ccccn1)C(F)(F)C(F)(F)C(F)(F)F	111%	93.6%	99.8%	91.3%		95.5%	105%	109%	130%		91.6%	117%	111%		97.5%	97%	97.9%	110%		
Cc1nnc(Nc2ccc(NC(=O)Nc3ccc(Cl)cc3)cc2)c2ccccc12	2.24% (active)	68.1%		22.8%	-34.4% (active)	-27.3% (active)	-11.9% (active)	44%	44.2%	60.1%	51.2%	51.7%	58.8%	35.4%	11%	9.76% (active)	-3.51% (active)	52.3%	33.9%	5.4% (active)
CN1CCN(Cc2ccc(NC(=O)c3[nH]ncc3Nc3ccnc4ccnn34)cc2)CC1	67%	63.2%		55.9%	67.7%	24.1%	65.6%	60.6%	100%	35.1%	71.1%	103%	66.4%	74.4%	54.6%	45.5%	16%	71.6%	75.4%	62%
CN(C)c1cccc2c(S(=O)(=O)N[C@H]3CC[C@H]4[C@@H]5CCc6cc(O)ccc6[C@H]5CC[C@]34C)cccc12	2.71% (active)	40.4%	62.5%	16.1%	49.9%		54.7%				10.7%	51.1%	30.8%	49%		17.3%	-16.1% (active)	41.5%	15.5%	
C[C@]12CC[C@@H]3c4ccc(O)c([N+](=O)[O-])c4CC[C@H]3[C@@H]1CC[C@@H]2NS(=O)(=O)c1ccc(C(F)(F)F)cc1	48%	40.5%	48.7%	24.2%	36.1%		43.5%			17.8%	-90.1% (active)	46.5%	3% (active)	46.3%	18.3%	3.51% (active)	-8.8% (active)			
COc1ccc2c(c1)C(=O)c1c-2c(OCCCN(C)C)nc2cc(Br)ccc12	-19.7% (active)	79.2%		63.8%	86.4%	20.7%	-48.6% (active)	97.7%	61.8%	62.2%	-34.7% (active)	76.7%	3.65% (active)	76.3%	-27.6% (active)	21.1%	-21.3% (active)	87.4%	69.6%	-75.7% (active)
COc1ccc2c(c1)C(=O)c1c-2c(OCCN(C)C)nc2cc(OC)ccc12	-43.6% (active)	31.6%		10.1%	7.14% (active)	-89.2% (active)	29.7%	30.9%	20.6%	22.6%	-43.7% (active)	28.5%	-78.6% (active)	38.4%	13.7%	-7.63% (active)	-29.2% (active)	-48.6% (active)	9.1% (active)	-68.7% (active)
C[C@]12CC[C@@H]3c4ccc(O)cc4CC[C@H]3[C@@H]1CC[C@@H]2NS(=O)(=O)c1cccc(Br)c1	61.6%	72.7%	95.2%	38.7%			88.3%			69.8%	36.3%		58.9%	65%		36.3%	27.1%		62.9%	
CCC1=C(c2ccc(OC)cc2)C(C)(C)Oc2c1ccc(O)c2CN1CCCC1	50.4%	41.3%		47.1%	10.5%	-59.7% (active)	-75.6% (active)	-58.5% (active)	88.8%	51.8%	31.3%	57.3%	57.5%	58.4%	21.2%	14.3%	-4.25% (active)	-97.6% (active)	44.5%	-25.4% (active)
CCOC(=O)c1cc(-c2cccnc2)nc2c(Cl)cc(Cl)cc12	88%	104%			95.6%	98.2%	129%		96.5%		75%	75.7%	73.8%		88.9%	98.9%	117%	101%	105%	70.3%
CC1=CC(=O)C(C(C)=Nc2ccccc2Cl)C(=O)O1 (stereo not given)	101%	83.6%			98%	83.6%	105%		103%		95.8%	126%	98.1%	85.7%	89.2%	101%	118%	120%		103%
ClC1=C(Cl)C(Cl)=C(Cl)C1=C/C=C/c1ccccc1	7.03% (active)	19.8%			-83.6% (active)	-91.6% (active)	-74.1% (active)		-6.52% (active)	-46% (active)	-50.9% (active)	-5.53% (active)	-74% (active)	-87.4% (active)	-21.4% (active)	-23.5% (active)	-43.2% (active)	-97.3% (active)	-4.48% (active)	-93.3% (active)
c1cnc2ccc3ncccc3c2c1	113%	89.5%			99.2%	97.9%	85.5%		101%		76.8%	127%	82.1%	96.5%	98.9%	106%	82%	106%	90.3%	104%
